Screens from PubChem BioAssay.
A selection: hits, their analogues and other compounds. The true share with any hit is near 12%.
JMJD2A Tudor – JMJD2A Tudor domain (human) inhibition; 390,000 compounds, 4.4% hits; O75164; Potency, µM (series often up to 114 µM), hits mostly inhibitors; AlphaScreen JMJD2A-Tudor / H3K4me3 peptide binding; note: nearly all actives have a fitted effect of over 50% in size
BAZ2B block – inhibitors of human BAZ2B bromodomain; AlphaScreen BAZ2B-H3K14Ac peptide displacement; Potency, µM (top dose mostly 114 µM), most hits filed as inhibitors; 360,000 compounds, 4.4% hits; note: nearly all actives have a fitted effect of over 60% in size
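BAZ2B 50 nM plus b-H3(5-23)K14Ac 50 nM, PBS pH 7.4/0.01% Tween-20, 30 min RT; compound added (max 110 uM), 30 min RT; streptavidin donor/Ni-chelate acceptor beads 10 ug/mL final, 20 min dark; AlphaScreen read.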
G9a inh – inhibitors of human histone lysine methyltransferase G9a; Potency, µM (titrated, usually from 102 µM), hits mostly inhibitors; G9a H3K9 monomethylation, AlphaScreen, 2 h; 350,000 compounds, 8.8% hits; Q96KQ7; note: nearly all actives have a fitted effect of over 75% in size
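Quantitative HTS format: methyltransferase activity on a biotin-tagged H3K9 peptide is measured by AlphaScreen, using a rabbit anti-monomethyl-H3K9 antibody with streptavidin donor and anti-IgG acceptor beads. Final levels are 20 nM enzyme, 500 nM peptide, 20 uM SAM; 2 h RT.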
PLK1 PBD inh – blocks phosphopeptide binding to human PLK1 polo-box domain | P53350 | 360,000 compounds, 2.8% hits | AID 720504 | Potency, µM, most hits filed as inhibitors | Plk1 PBD binding of FITC phosphopeptide, fluorescence polarization; note: series mostly up to about 57 µM; nearly all actives have a fitted effect of over 65% in size
HP1b chromo inh – blocks HP1-beta chromodomain binding to methylated histone tails | P83916 | AlphaScreen HP1-beta / biotin-H3K9me3 peptide binding | Potency, µM (titrated, usually from 114 µM), most hits filed as inhibitors | 390,000 compounds, 0.56% hits | AID 540317; note: nearly all actives have a fitted effect of over 70% in size
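Compound inhibition of the preformed complex between 50 nM HP1-beta and 50 nM biotinylated H3K9me3 peptide was read by AlphaScreen. Buffer was PBS pH 7.4 with 0.01% Tween-20. Incubations ran 30 min at room temperature, with 10 ug/mL donor/acceptor beads.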
Sfp PPTase inh – Sfp phosphopantetheinyl transferase inhibition; Q9F4F7; Biochemical Sfp PPTase activity, qHTS; Potency, µM, hits mostly inhibitors; 310,000 compounds, 3.5% hits; AID 1490;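 note: the enzyme is Sfp with the accession as filed and its product quenches rhodamine fluorescence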
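With Hepes-Na pH 7.6 buffer containing 10 mM MgCl2, Sfp (15 nM) modified BHQ-2-YbbR (12.5 uM) using rhodamine-CoA (5 uM). Two reads 30 minutes apart at 525/598 nm yielded each well's rate.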
Hits are given with their value; - = inactive; ? = inconclusive; . = not tested or not shown; [ ] = dose if it differs, or a comment. Calls come from the whole dose curve; as a rule, active = well fitted curve in the direction sought with a large enough effect; inconclusive = small, poorly fitted or top-dose-only effect, or another doubt; inactive = no such curve, though single readings can be large; an effect the other way counts as inactive or inconclusive.

SMILES	JMJD2A Tudor	BAZ2B block	G9a inh	PLK1 PBD inh	HP1b chromo inh	Sfp PPTase inh
CCOC(=O)C1CCN(C(c2cccc(F)c2)c2c(O)cc(C)n(CCOC)c2=O)CC1 (stereo not given)	-	-	-	.	-	.
Cc1ccc2nc(/C(C#N)=C\c3ccc(N4CCOCC4)o3)[nH]c2c1	-	?	10µM	-	-	-
CSc1nsc(SCC(=O)Nc2ccccc2C(N)=O)n1	-	-	79µM	-	-	-
COCCNC(=O)CN1CCN(C(c2ccccc2)c2ccccc2)CC1	8.9µM	?	14µM	-	?	?
CCCN(CC(=O)Nc1ccccc1OC)C(=O)CCNC(=O)c1ccccc1OC	-	-	-[2.33 µM]	-	-	.
COc1ccccc1C(=O)N1CCN(C2CCN(Cc3ccccc3)CC2)CC1	7.9µM	56µM	10µM	-	?	-
CCC1(c2ccc(F)cc2)NC(=O)N(CC(=O)Nc2ccc(N3CCCCC3)cc2)C1=O (stereo not given)	45µM	45µM	-[0.501 µM]	-	-	.
Cc1ccc(C)c(NC(=O)Cn2nc(C)c3nn(-c4ccc(Cl)cc4)c(C)c3c2=O)c1	-	-	-	.	-	.
O=c1cc(-c2ccccc2)oc2cc(OCc3ccccc3)cc(O)c12	-[11.4 µM]	-	-	-	-	-
O=C(CSc1ncccn1)NCc1ccc(F)cc1	-	.	-	-	-	-
CCc1cc(C(=O)NNC(=O)CCN2CCN(c3ccccc3)CC2)sc1C	-	?	40µM	-	-	-
N#C/C(C(=O)N1CCOCC1)=c1/s/c(=C\c2ccccn2)c(=O)n1-c1ccccc1	-	-	-	-	-	-
CN(CCC#N)C(=O)COC(=O)c1c2c(nc3ccccc13)/C(=C\c1ccco1)CC2	?	.	.	-	?	.
CCC1CCCCN1C(=O)c1nn(-c2ccc(C)cc2)c(=O)c2c1c1ccccc1n2C (stereo not given)	-	.	-	.	-	.
O=C(Oc1ccc2c3c(c(=O)oc2c1)CCCC3)c1ccco1	-[11.4 µM]	-	?	23.8µM	-	-
O=C(CSc1nnc(-c2ccco2)o1)N1CCN(c2ccccc2)CC1	?	-	-	30µM	-	-
O=[N+]([O-])c1ccccc1/C=C/C=N/n1c(-c2ccccc2)n[nH]c1=S	56.2µM	?	3.16µM	?	?	-
COc1ccc(/C=C/c2nnc(NC(=O)COc3ccc(Cl)cc3)s2)cc1	-	.	.	.	-	.
Cc1[nH]c2ccccc2c1C(=O)C(C)OC(=O)c1ccccc1NCCO (stereo not given)	-	-	45µM	-	-	.
Cc1cccc(NC(=O)CSc2nnc(-c3ccco3)c(-c3ccco3)n2)c1	40µM	50µM	8.9µM	27µM	?	7.9µM
COc1ccc(N2CCN(C(=O)Cc3ccc(OC)c(OC)c3)CC2)cc1	13µM	-[0.457 µM]	-	24µM	-	-
Cc1ccc(CN2CCC(CNc3ncnc4onc(-c5ccc(Cl)cc5)c34)CC2)cc1	-	-	-	.	-	.
c1cc(C2CCN(Cc3nc(-c4ccc5c(c4)OCO5)no3)CC2)ccn1	79.4µM	56.2µM	3.55µM	-	-	-
C/C(CC(=O)N1CCN(C=O)CC1)=N\NC(=O)c1ccc([N+](=O)[O-])cc1	-	-	10µM	-	-	?
Clc1ccc(CSc2nnc(-c3ccccn3)n2Cc2ccco2)c(Cl)c1	?	-	50µM	-	-	50µM
SMILES	JMJD2A Tudor	BAZ2B block	G9a inh	PLK1 PBD inh	HP1b chromo inh	Sfp PPTase inh
COc1cccc(-c2nc(NC(C)C)c3ccccc3n2)c1O	50µM	?	?	-	-	-
C/C(=N\NC(=O)c1cnccn1)c1ccc([N+](=O)[O-])cc1	22µM	-	-	-	-	-
O=S(=O)(c1cccs1)N1CN(Cc2ccc(Cl)cc2)c2nc3ccccc3nc21	-	-	-	-	-	-
CCOC(=O)C1=C(COC(=O)/C=C/c2ccco2)NC(=O)NC1C (stereo not given)	28.2µM	50.1µM	-[0.501 µM]	?	?	.
N#Cc1nc(Nc2cccc(Br)c2)nc(NC2CCCC2)n1	-	.	.	.	.	.
O=C(CN1CCN(c2ccccc2)CC1)N1CCc2[nH]c3ccccc3c2C1	?	50µM	?	-	-	-
Cn1c(SCc2cccc(Br)c2)nc2c1c(=O)[nH]c(=O)n2C	-	-	-	-	-	-
COc1ccc(CN2CCc3c(c(=O)n4ncc(C(=O)N5CCN(c6ccccc6OC)CC5)c4n3C)C2)cc1	-	-	-	.	-	.
Cc1cc(C)cc(Nc2nc3ccccc3n3cnnc23)c1	-	-	-	.	-	.
COc1ccc(NC(=O)Cn2c(=O)n(CCC(=O)NCc3ccccc3OC)c(=O)c3ccccc32)cc1Cl	-	-	-	.	-	.
CC1CCCN(CC(=O)Nc2ccc(S(=O)(=O)N3C(C)CCCC3C)cc2)C1 (stereo not given)	.	.	.	-	.	.
CN(C(=O)c1ccc(NC(=O)Cc2cccc(NC(=O)C3CCCN(C(=O)CCc4ccccc4)C3)c2)cc1)C1CC1 (stereo not given)	-	.	.	-	-	.
O=C(C=Cc1ccc2c(c1)OCO2)C=Cc1ccc2c(c1)OCO2	.	.	.	-	.	.
COCCCNC(=O)c1ccc2nc([C@@H]3O[C@H](CO)[C@H](O)[C@H](O)[C@H]3O)[nH]c2c1	.	.	.	-	.	.
CN(C)C(=O)CCc1ccc2c3c([nH]c2c1)[C@]1(C)[C@@H](C(=O)N2CCCCC2)C[C@H](CC(=O)NCC24CC5CC(CC(C5)C2)C4)C(=O)N1CC3	-	.	.	-	-	.
COc1ccc(-n2ncc3c2CC(C)(C)CC3NC(=O)CCN2CCCCC2=O)cc1 (stereo not given)	-	-	-[0.501 µM]	-	-	-
CCOc1ccc(C2C(C(=O)Nc3ccccc3)=C(C)Nc3nc(-c4ccccc4Cl)nn32)cc1OC (stereo not given)	-	-	-	.	-	.
C#CCOc1c(Cl)cc(/C=C2/C(=O)ON=C2C)cc1OC	-	-	39.8µM	4.74µM	-	56.2µM
COc1ccc(NC(=O)CN(C)C(C)C(=O)N2CCCCC2)cc1 (stereo not given)	0.89µM	22µM	?	-	-	?
O=C(c1cnn(-c2cccc(F)c2)c1-n1cccc1)N1CCN(c2ccccc2F)CC1	-	-	-	.	-	.
CNC(=S)N/N=C/c1c2ccccc2c(Cl)c2ccccc12	-	-	18µM	?	-	-
Cc1cc(S(=O)(=O)N2CCOCC2)ccc1F	79µM	-	-	30µM	?	-
CCOc1ccccc1NC(=O)CN1C(=O)C(=O)c2ccccc21	-	-	-	.	-	.
CCC(C)NCCOc1ccccc1C (stereo not given)	3.16µM	50.1µM	2.82µM	-	?	56.2µM
CN(CC(=O)Nc1ccc(F)c(F)c1F)C(=O)C1CCN(C(=O)Nc2ccccc2)CC1	-	-	-	-	-	.
CN(CC(=O)Nc1ccc(F)cc1)C(=O)COC(=O)/C=C/c1ccccc1[N+](=O)[O-]	-	-	-[12.7 µM]	-	-	.
COc1ccc(/C=C2\SC(=Nc3ccccc3)NC2=O)cc1	.	-	.	.	.	-
Cc1cccc(C)c1NC(=O)C(c1ccncc1)n1c(=O)c(-c2cc3ccccc3[nH]2)nc2ccccc21 (stereo not given)	.	.	.	-	.	.
